Measured values from PubChem BioAssay AID1159580 (chemical genetic matrix, 2015).
“And” between values parts separate entries of the source, which are not always exact repeats. Equal values may be shown once. The campaign covered roughly 5,500 compounds. About 2,000 (36%) were called active. Another 18% or so got no clear call; they are omitted. No stated cut-off is given here; in the data, active means normalized growth mostly below about 0.91 (no sharp cut-off); inconclusive means no clear call, values can overlap the other calls; inactive means mostly above about 0.92. Some of the results follow.

Assay: chemical genetic growth profiling, strain panel (AID 1159580);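 further: tested at 20 µM; growth read once vehicle control cultures reached saturation at 30 °C; 1 = growth at the plate median or of vehicle wells; lower values mean less growth of the strain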
Settings: S. cerevisiae deletion strains, growth OD

Measured: normalized growth

CCn1cc(C(=O)O)c(=O)c2cnc(N3CCNCC3)nc21
inactive: locus YAL021C, strain ccr4, hits give low values 1.02 | locus YAL026C, strain drs2, hits give low values 1.03 | locus YAL030W, strain snc1, hits give low values 1.03 | locus YBL061C, strain skt5, hits give low values 1.04 | locus YBR009C, strain hhf1, hits give low values 1.02 | locus YBR021W, strain FUR4, hits give low values 0.997 | locus YBR023C, strain chs3, hits give low values 1.03 | locus YBR171W, strain sec66, hits give low values 1.04 | locus YBR229C, strain ROT2, hits give low values 0.98 | locus YBR231C, strain swc5, hits give low values 0.998 | locus YBR279W, strain paf1, hits give low values 1.01 | locus YCL011C, strain gbp2, hits give low values 1.04 | locus YCL016C, strain dcc1, hits give low values 1.01 | locus YCL029C, strain bik1, hits give low values 0.987 | locus YCL069W, strain vba3, hits give low values 1.02 | locus YCR088W, strain abp1, hits give low values 1.02 | locus YDL005C, strain med2, hits give low values 1 | locus YDL035C, strain GPR1, hits give low values 1.01 | locus YDL040C, strain nat1, hits give low values 1 | locus YDL074C, strain BRE1, hits give low values 1.06 | locus YDL101C, strain DUN1, hits give low values 0.994 | locus YDL134C, strain PPH21, hits give low values 0.986 | locus YDL185W, strain tfp1, hits give low values 0.985 | locus YDL192W, strain arf1, hits give low values 0.985 | locus YDR001C, strain nth1, hits give low values 1.01 | locus YDR069C, strain doa4, hits give low values 1.02 | locus YDR101C, strain arx1, hits give low values 1.01 | locus YDR137W, strain rgp1, hits give low values 1 | locus YDR159W, strain sac3, hits give low values 0.945 | locus YDR162C, strain NBP2, hits give low values 0.992 | locus YDR195W, strain ref2 0.975 | locus YDR297W, strain sur2, hits give low values 1 | locus YDR318W, strain mcm21, hits give low values 1.01 | locus YDR334W, strain swr1, hits give low values 1.02 | locus YDR335W, strain msn5, hits give low values 1.01 | locus YDR388W, hits give low values 0.993 | locus YDR392W, strain spt3, hits give low values 0.959 | locus YDR502C, strain sam2, hits give low values 1 | locus YEL003W, strain gim4, hits give low values 1.02 | locus YEL037C, strain rad23, hits give low values 1.01 | locus YEL061C, strain CIN8 (second series), hits give low values 1 | locus YEL061C, strain CIN8, hits give low values 0.995 | locus YER015W, strain faa2, hits give low values 1.02 | locus YER016W, strain bim1, hits give low values 1.02 | locus YER110C, hits give low values 0.987 | locus YER111C, strain swi4, hits give low values 1.02 | locus YER155C, strain BEM2 (second series), hits give low values 0.981 | locus YER155C, strain BEM2, hits give low values 0.983 | locus YER167W, strain BCK2, hits give low values 0.987 | locus YFR010W, strain ubp6, hits give low values 1 | locus YGL078C, strain dbp3, hits give low values 1 | locus YGL086W, strain mad1, hits give low values 1.01 | locus YGL167C, strain pmr1, hits give low values 1.01 | locus YGL173C, strain kem1, hits give low values 1 | locus YGL227W, strain vid30, hits give low values 1.01 | locus YGL240W, strain doc1, hits give low values 0.988 | locus YGL248W, strain PDE1, hits give low values 1 | locus YGL253W, strain hxk2, hits give low values 1.04 | locus YGR078C, strain PAC10, hits give low values 1.05 | locus YGR135W, strain pre9, hits give low values 0.963 | locus YGR252W, strain gcn5, hits give low values 1 | locus YHR013C, strain ard1, hits give low values 1.04 | locus YHR027C, strain rpn1, hits give low values 1.01 | locus YHR030C, strain SLT2, hits give low values 0.983 and 1.06 | locus YHR079C, strain IRE1 (second series), hits give low values 0.992 | locus YHR079C, strain IRE1, hits give low values 1.03 | locus YHR094C, strain hxt1, hits give low values 0.984 | locus YHR129C, strain ARP1, hits give low values 0.986 | locus YHR142W, strain chs7, hits give low values 1.04 | locus YHR200W, strain rpn10, hits give low values 0.988 | locus YIL066C, strain RNR3, hits give low values 1.01 | locus YIL073C, strain SPO22, hits give low values 0.961 | locus YIL125W, strain kgd1, hits give low values 0.993 | locus YIR030C, strain dcg1, hits give low values 0.986 | locus YJL092W, strain hpr5, hits give low values 1.02 | locus YJL095W, strain BCK1 (second series), hits give low values 1 | locus YJL095W, strain BCK1, hits give low values 1.03 and 1.04 | locus YJL115W, strain asf1, hits give low values 1 | locus YJL129C, strain trk1, hits give low values 1.04 | locus YJL134W, strain LCB3, hits give low values 0.983 | locus YJL154C, strain vps35, hits give low values 1.03 | locus YJL164C, strain tpk1, hits give low values 1.05 | locus YJL166W, strain qcr8, hits give low values 1.02 | locus YJL168C, strain set2, hits give low values 0.99 | locus YJL187C, strain SWE1 (second series), hits give low values 1.02 | locus YJL187C, strain SWE1, hits give low values 1.02 | locus YJR043C, strain POL32, hits give low values 1 | locus YJR066W, strain TOR1, hits give low values 1
